The nature of assay [1]: AP1 Signaling Pathway (AID 357; active = well fitted curve in either direction with a large enough effect, not every such curve was filed as active;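 also: ME-180 reporter cells stimulated with EGF at its EC50 level; % is scaled to controls: 0 for no effect and ±100 for the full control effect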). The procedure, abridged: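 A ratiometric CCF4 readout (405 nm excitation; 460 and 530 nm emission) quantified AP-1-driven beta-lactamase in ME-180 cells after 5 h with compound and EC50 EGF; AC50 values were derived for activators and inhibitors.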
Assay [2] is described as follows: NFAT Signaling Pathway (AID 444; active = well fitted curve in either direction with a large enough effect, not every such curve was filed as active;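 also: carbachol stimulus at about its EC50 of 1 µM final; % is scaled to controls: 0 for no effect and ±100 for the full control effect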). The settings on record: Jurkat NFAT-bla M1, carbachol, beta-lactamase ratio, 5 h; at 17.2 µM (top of the series) unless noted. The procedure, abridged: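 Read-out: CCF4 FRET ratio (460 nm/530 nm) after 1 h RT dye loading, used for %activity and AC50 from titration series. Cells: Jurkat NFAT-β-lactamase/M1 line, treated with compound plus 1 uM carbachol for 5 h, 37 °C.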

The nature of assay [3]: Stat Signaling Pathway (AID 446; active = well fitted curve in either direction with a large enough effect, not every such curve was filed as active;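 also: ME-180 cervical cancer cells given 40 pM IL-6 alongside compound; SIE-controlled beta-lactamase reporter measured as 460/530 nm FRET emission ratio; % is scaled to controls: 0 for no effect and ±100 for the full control effect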). The procedure, abridged:
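ME-180 SIE-bla cells; overnight plating; cpd + IL-6 40 pM, 5 h, 37 C; LiveBLAzer 2.5 h RT; 460/530 nm emission ratio. Normalized to 300 pM IL-6 and 125 nM JAK inhibitor controls.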

Assay [4] deals with Glucocorticoid receptor (Homo sapiens) (UniProt P04150). Description: GR-GFP Redistribution (AID 450;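 active = compounds whose dose series gives a full or clear partial fitted curve of increased nuclear translocation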; also: potency is read from the fitted curve at half-maximal effect). Conditions: U2OS GR-GFP nuclear translocation, laser cytometry, 2 h.
For assay [5] the target is unchanged. Description: GR-EFC Redistribution (AID 451; calls by dose curve; also: potency is read from the fitted curve at half-maximal effect). Conditions: CHO-K1 GR-EFC translocation, beta-gal luminescence, 2 h. The procedure, abridged:
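Translocation of GR-ED fusion to nuclear EA restores b-gal, read by luminescence after 1 h room-temperature detection. Engineered CHO-K1 biosensor cells, 1,000/well, exposed 2 h at 37 C to titrations up to 46 uM final.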

Assay [6] deals with Mitogen-activated protein kinase 10 (Mus musculus) (UniProt Q61831). Description: JNK3 AlphaScreen Assay (AID 530; active = well fitted curve in either direction with a large enough effect, not every such curve was filed as active;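 also: kinase came from lysate of stimulated human HepG2 cells; signal reports phosphorylation of biotinylated GST-cJun 1-79 at Ser73 with 10 µM ATP; % is scaled to controls: 0 for no effect and ±100 for the full control effect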). The procedure, abridged: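 Room-temperature AlphaScreen kinase assay; pre-activated HepG2 lysate as JNK3 source, biotin-GST-cJun(1-79) substrate, 10 uM ATP, compound 15 min preincubation.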
Background: Alpha assays give light when donor and acceptor beads are brought close together.

The nature of assay [7]: qHTS Assay for Lipid Storage Modulators (AID 1519; calls by dose curve). The settings on record: Drosophila S3 cells, BODIPY lipid droplet/cell ratio, laser cytometry, cells loaded with oleic acid. The procedure, abridged:
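Cells seeded at 5,000 per well were treated with compounds over a concentration series and loaded with oleic acid (400 uM, as added). Lipid droplet fluorescence (488 nm excitation, 500-530 nm channel) was read by laser-scanning cytometry and normalized to 20 uM Triacsin C.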
A general note: In qHTS, concentration-response curves come from the screen itself.

Assay [8] deals with Ubiquitin carboxyl-terminal hydrolase 1 (Homo sapiens) (UniProt O94782). Description: Inhibitors of USP1/UAF1: Pilot qHTS (AID 504865). Also: nearly all actives have a fitted effect of over 35% in size. Also: potency is read from the fitted curve at half-maximal effect. The procedure, abridged: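 Deubiquitinase activity followed as kinetic rhodamine fluorescence release from 150 nM Ub-Rho. 1 nM USP1/UAF1 with compound, after 15 min room-temperature preincubation, in HEPES pH 7.8 buffer containing TCEP, EDTA, BSA and Tween-20.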

The target of assay [9] is 3',5'-cyclic-AMP phosphodiesterase 4B (Homo sapiens) (UniProt Q07343). Description: qHTS Assay for Inhibitors of PDE-IV (AID 607; active = well fitted activation curve with a large enough effect in the main read-out, with a control signal flat, not every such curve was filed as active; also: % of control where 0% means no effect). The procedure, abridged:
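ACTOne HEK293 cells carry a modified cAMP-gated CNG channel and express endogenous PDE4; plated 1000 cells/well, compounds up to 22.9 uM final. Membrane-potential dye fluorescence (ex 535/em 590) was read; parental cells received 10 uM forskolin + 100 uM RO 20-1724.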

The target of assay [10] is ATP-dependent 6-phosphofructokinase (Trypanosoma brucei brucei) (UniProt O15648). Description: qHTS Assay to Find Inhibitors of T. brucei phosphofructokinase: hit validation (AID 492961). The procedure, abridged:
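Measures ADP output of PFK (1.25 nM) at 0.1 mM ATP, 0.5 mM F6P, pH 8.0 TEA buffer with 5 mM MgCl2. No-enzyme wells define full inhibition; uninhibited enzyme wells define zero.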

Assay [11] deals with Luciferin 4-monooxygenase (Photinus pyralis) (UniProt P08659). Description: Biochemical firefly luciferase enzyme assay for NPC (AID 624030).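 Also: purified P. pyralis luciferase at 10 nM with luciferin and ATP substrate; 0% = DMSO and -100% = full luciferase inhibition by PTC124 control; nearly all actives have a fitted effect of over 70% in size.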 The procedure, abridged: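 Direct inhibition of firefly luciferase enzyme (10 nM final, 50 mM Tris Acetate) assessed by luminescence within 5 minutes. Percent activity scaled between DMSO and PTC124 positive control, with concentration-effect curves classified by fit quality and response.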

Assay [12] can be described thus: qHTS profiling for inhibitors of Plasmodium falciparum proliferation (AID 504749).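 Also: 0% = DMSO vehicle and full inhibition = artemisinin control; nearly all actives have a fitted effect of over 60% in size.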 Conditions: P. falciparum in erythrocytes, SYBR Green DNA, 72 h. The procedure, abridged:
(§1)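 Three-day growth assay of blood-stage parasites in erythrocytes (0.3% parasitemia, 2.5% hematocrit) at 37 C, 5% CO2, quantified by SYBR Green DNA staining after overnight detergent lysis.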

Assay [13] has as its system C2A. The description is as above. Conditions: P. falciparum in erythrocytes, SYBR Green DNA, 72 h; series mostly up to 12.8 µM. The procedure, abridged: as §1
Assay [14] has as its system CP191. The assay is described as above. Conditions: P. falciparum in erythrocytes, SYBR Green DNA, 72 h; series mostly up to 12.8 µM. The procedure, abridged: as §1
Assay [15] concerns CP238. Described as above. The settings on record: P. falciparum in erythrocytes, SYBR Green DNA, 72 h; series mostly up to 12.8 µM. The procedure, abridged: as §1
For assay [16], the system named is CP256. The description is as above. The settings on record: P. falciparum in erythrocytes, SYBR Green DNA, 72 h; series mostly up to 12.8 µM. The procedure, abridged:
as §1

In assay [17] the test system is FAB9. The assay is described as above. The settings on record: P. falciparum in erythrocytes, SYBR Green DNA, 72 h; series mostly up to 12.8 µM. The procedure, abridged: as §1
Assay [18] has as its system JCK. The assay is described as above. The settings on record: P. falciparum in erythrocytes, SYBR Green DNA, 72 h; series mostly up to 12.8 µM. The procedure, abridged: as §1
For assay [19], the system named is SC27B. The assay is described as above. Conditions: P. falciparum in erythrocytes, SYBR Green DNA, 72 h; series mostly up to 12.8 µM. The procedure, abridged:
as §1

[20] abbreviates: measured here: cell count channel max response.
Setting [21] is: measured here: lipid channel max response.

SMILES strings stand for the structures. Values joined by “and” are separate entries in the source; they are usually repeats but may differ in a detail not shown here. Identical values can stand only once. Inconclusive results are not listed. Active and inactive are the calls of the source. Unless noted, calls follow the shape of the dose curve; as a rule, active = well fitted curve in the direction sought with a large enough effect; inconclusive = small, poorly fitted or top-dose-only effect, or another doubt; inactive = no such curve, though single readings can be large; an effect the other way counts as inactive or inconclusive. A value given as a limit tells only on which side of the number the result lay.

Chain of Glucocorticoid receptor (Homo sapiens) (P04150 whole entry, looked up): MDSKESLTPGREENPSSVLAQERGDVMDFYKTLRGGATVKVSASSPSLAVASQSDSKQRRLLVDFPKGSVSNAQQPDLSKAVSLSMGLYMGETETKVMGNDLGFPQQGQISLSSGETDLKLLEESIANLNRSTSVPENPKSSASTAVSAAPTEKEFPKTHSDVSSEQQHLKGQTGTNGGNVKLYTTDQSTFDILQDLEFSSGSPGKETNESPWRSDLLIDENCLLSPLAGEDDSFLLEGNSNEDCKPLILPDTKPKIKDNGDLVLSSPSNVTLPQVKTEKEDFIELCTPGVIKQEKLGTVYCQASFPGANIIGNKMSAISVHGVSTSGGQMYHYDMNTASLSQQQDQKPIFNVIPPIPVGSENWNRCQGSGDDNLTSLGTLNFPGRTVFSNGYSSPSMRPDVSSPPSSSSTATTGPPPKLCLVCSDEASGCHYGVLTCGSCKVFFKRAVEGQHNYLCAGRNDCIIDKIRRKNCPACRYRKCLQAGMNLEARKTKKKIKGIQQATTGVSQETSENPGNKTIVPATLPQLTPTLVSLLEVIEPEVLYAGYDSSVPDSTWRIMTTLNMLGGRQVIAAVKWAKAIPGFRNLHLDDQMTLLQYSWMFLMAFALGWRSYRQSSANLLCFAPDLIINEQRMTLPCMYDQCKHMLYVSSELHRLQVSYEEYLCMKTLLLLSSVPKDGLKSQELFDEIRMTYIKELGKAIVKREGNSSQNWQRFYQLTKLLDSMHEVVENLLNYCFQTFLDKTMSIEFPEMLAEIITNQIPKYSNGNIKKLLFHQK
Chain of Ubiquitin carboxyl-terminal hydrolase 1 (Homo sapiens) (O94782 whole entry, looked up): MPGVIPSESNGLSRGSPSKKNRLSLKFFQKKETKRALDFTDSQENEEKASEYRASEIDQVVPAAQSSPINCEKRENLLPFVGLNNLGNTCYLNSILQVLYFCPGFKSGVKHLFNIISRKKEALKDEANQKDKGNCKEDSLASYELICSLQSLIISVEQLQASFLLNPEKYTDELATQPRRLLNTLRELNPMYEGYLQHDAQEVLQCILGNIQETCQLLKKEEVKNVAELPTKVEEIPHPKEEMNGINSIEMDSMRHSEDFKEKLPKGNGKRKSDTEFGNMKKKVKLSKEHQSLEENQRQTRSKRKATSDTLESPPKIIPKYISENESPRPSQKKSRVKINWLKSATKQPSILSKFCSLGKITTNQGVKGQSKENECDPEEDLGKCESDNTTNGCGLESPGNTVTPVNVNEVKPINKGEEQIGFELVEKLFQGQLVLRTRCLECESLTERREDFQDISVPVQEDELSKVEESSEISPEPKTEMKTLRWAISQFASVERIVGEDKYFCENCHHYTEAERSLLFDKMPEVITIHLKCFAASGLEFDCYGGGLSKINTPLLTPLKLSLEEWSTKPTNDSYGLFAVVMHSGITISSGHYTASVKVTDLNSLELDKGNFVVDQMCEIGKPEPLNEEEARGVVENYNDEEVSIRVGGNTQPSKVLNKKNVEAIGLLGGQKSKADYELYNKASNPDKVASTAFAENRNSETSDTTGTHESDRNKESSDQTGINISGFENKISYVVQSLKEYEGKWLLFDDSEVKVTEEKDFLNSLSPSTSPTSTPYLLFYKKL
Chain of 3',5'-cyclic-AMP phosphodiesterase 4B (Homo sapiens) (Q07343 whole entry, looked up): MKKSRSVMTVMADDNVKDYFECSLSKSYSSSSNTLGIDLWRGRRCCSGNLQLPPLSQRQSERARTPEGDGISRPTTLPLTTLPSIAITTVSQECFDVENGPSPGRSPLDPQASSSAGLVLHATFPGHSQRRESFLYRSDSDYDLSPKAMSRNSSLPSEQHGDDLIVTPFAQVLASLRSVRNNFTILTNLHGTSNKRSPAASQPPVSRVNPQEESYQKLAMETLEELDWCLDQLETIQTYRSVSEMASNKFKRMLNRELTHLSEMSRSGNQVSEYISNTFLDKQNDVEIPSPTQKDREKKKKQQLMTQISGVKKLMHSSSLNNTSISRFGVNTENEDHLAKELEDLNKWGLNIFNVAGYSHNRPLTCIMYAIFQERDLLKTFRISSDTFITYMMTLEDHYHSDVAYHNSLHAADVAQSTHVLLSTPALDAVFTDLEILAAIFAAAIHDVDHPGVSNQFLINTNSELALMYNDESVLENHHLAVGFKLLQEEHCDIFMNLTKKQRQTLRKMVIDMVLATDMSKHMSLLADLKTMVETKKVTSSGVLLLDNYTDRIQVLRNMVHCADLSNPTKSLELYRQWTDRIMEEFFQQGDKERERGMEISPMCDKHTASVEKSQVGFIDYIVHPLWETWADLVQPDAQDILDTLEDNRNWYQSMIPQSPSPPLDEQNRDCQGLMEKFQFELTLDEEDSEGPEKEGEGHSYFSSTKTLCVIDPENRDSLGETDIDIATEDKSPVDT
Chain of ATP-dependent 6-phosphofructokinase (Trypanosoma brucei brucei) (O15648 whole entry, looked up): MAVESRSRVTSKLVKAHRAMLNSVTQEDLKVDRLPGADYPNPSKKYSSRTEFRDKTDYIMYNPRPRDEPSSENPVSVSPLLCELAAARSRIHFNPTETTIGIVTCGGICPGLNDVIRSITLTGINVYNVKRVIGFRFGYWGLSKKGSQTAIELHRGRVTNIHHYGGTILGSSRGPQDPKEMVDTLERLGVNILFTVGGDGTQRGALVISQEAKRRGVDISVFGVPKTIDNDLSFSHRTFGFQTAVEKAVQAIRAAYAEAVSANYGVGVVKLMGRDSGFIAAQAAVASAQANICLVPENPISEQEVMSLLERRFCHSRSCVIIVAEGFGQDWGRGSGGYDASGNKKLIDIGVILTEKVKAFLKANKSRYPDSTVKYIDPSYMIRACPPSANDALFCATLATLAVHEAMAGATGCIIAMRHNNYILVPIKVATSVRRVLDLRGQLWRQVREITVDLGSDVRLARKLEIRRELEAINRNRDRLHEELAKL
Chain of Luciferin 4-monooxygenase (Photinus pyralis) (P08659 whole entry, looked up): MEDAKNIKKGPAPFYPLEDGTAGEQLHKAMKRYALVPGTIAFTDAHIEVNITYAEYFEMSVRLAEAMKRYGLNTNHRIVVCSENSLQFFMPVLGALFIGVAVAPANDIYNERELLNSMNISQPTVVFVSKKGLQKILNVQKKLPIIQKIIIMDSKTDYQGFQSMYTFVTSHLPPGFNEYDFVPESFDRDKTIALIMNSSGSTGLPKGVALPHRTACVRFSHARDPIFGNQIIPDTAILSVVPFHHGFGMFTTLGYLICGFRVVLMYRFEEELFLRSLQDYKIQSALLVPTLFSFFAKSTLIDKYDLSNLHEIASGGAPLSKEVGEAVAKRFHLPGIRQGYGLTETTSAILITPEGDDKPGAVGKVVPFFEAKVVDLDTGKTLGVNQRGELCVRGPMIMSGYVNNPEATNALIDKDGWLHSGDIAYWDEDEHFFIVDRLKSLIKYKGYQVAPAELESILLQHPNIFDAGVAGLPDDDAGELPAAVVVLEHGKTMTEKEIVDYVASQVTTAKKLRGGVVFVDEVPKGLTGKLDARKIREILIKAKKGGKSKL

Consider `Fc1ccc(Nc2nc(-c3cccnc3)nc3ccccc23)cc1`, for which the call in assay [1] and in assay [3] was inactive. Also, the activity change, negative = inhibition in assay [2] is -9.74% [at 7.69 µM] (inactive); in assay [7] (at 57.5 µM (top of the series)), 7.7% (inactive). The Potency in assay [4] was > 46 µM (inactive); in assay [5], > 46 µM (inactive); in assay [8] it was 39.8 µM (active). Besides, the Potency entry in [6] is “inactive”. In addition, the max response is -6.31% in [7] (setting [20]) and 0.257% in [7] (setting [21]).
With `COc1ccccc1OC[C@H](O)CO`, the molecule was called inactive in [1], in [3], in assay [9] and in assay [10]. In addition, the activity change, negative = inhibition in [2] was -3.75% (inactive); in assay [7] (at 25.7 µM (top of the series)), -4.43% (inactive). For the same molecule, the Potency result in assay [6], in [8], in [11], in assay [13], in [14] and in [15] was “inactive” throughout. Besides, the Potency result in assay [16], in assay [17], in [18] and in assay [19] was “inactive” in each case. In addition, the max response in assay [7] (setting [20]) was -24.7%; in assay [7] (setting [21]), -36%. Also, the activity, negative = inhibition in assay [12] (at 12.8 µM (top of the series), parasite line A) is 5.68% (inactive); in assay [12] (at 12.8 µM (top of the series), parasite line B), 4.87% (inactive).
Consider `NC[C@@H]1O[C@H](O[C@H]2[C@H](O)[C@@H](O[C@H]3[C@H](O)[C@H](N)C[C@H](N)[C@H]3O[C@@H]3O[C@H](CO)[C@@H](O)[C@H](O)[C@@H]3N)O[C@H]2CO)[C@@H](N)[C@H](O)[C@@H]1O`, for which the molecule was called inactive in [1], in assay [3] and in [9]. The activity change, negative = inhibition was -6.33% (inactive) in assay [2] and -3.71% (inactive) in assay [7] (at 25.7 µM (top of the series)). The Potency in assay [4] and in assay [5] was > 20.6 µM (inactive) in each case. For the same molecule, the Potency result in assay [6] is “inactive”. In addition, the max response in assay [7] (setting [20]) is -10.9%; in assay [7] (setting [21]), -14.4%.
As to `O=C(N[C@@H](CO)[C@@H](O)c1ccc([N+](=O)[O-])cc1)C(Cl)Cl`, the call in assay [1], in [3] and in assay [9] was inactive. Also, the activity change, negative = inhibition in assay [2] is -12.6% (inactive); in assay [7] (at 25.7 µM (top of the series)), -1.53% (inactive). In addition, the Potency result in assay [6] and in assay [8] was “inactive” throughout. Moreover, the max response in [7] (setting [20]) came to 11.1%; in assay [7] (setting [21]), 8.81%.
Consider `Cc1ccc2c(c1)c1c3n2CCN[C@H]3CCC1`, for which the outcome in assay [1], in assay [3], in [9] and in [10] was inactive. For the same molecule, the activity change, negative = inhibition was -11.2% (inactive) in assay [2] and -2.69% (inactive) in [7] (at 25.7 µM (top of the series)). Further, the Potency in assay [5] is > 20.6 µM (inactive) and > 46 µM (inactive). Moreover, the Potency entry in assay [6], in assay [8], in assay [11], in assay [13], in assay [14] and in assay [15] was “inactive” each time. Further, the Potency result in [16], in [17], in assay [18] and in assay [19] was “inactive” throughout. In addition, the max response was -5.65% in [7] (setting [20]) and -6.69% in assay [7] (setting [21]). In addition, the activity, negative = inhibition is -1.32% (inactive) in [12] (at 28.7 µM (top of the series), parasite line A) and 1.18% (inactive) in [12] (at 28.7 µM (top of the series), parasite line B).
Regarding `COc1ccc([C@@H]2CC(=O)c3c(O)cc(O)cc3O2)cc1O`, the outcome in assay [1], in [3] and in assay [9] was inactive. For the same molecule, the activity change, negative = inhibition in [2] is -2.52% (inactive); in assay [7] (at 25.7 µM (top of the series)) it was 0.892% (inactive). In [5], the Potency was > 20.6 µM (inactive) and > 46 µM (inactive). Also, the Potency result in assay [6] and in [8] was “inactive” throughout. Besides, the results for the max response in assay [7] (setting [20]) and in [7] (setting [21]) were -5.78% and -2.83%, respectively.

The record behind these values is PubChem BioAssay (NCATS).
